# Compounds with a hit are over-represented: about 0.44% of the library has one in this group of screens.
# PI4K2A inh – PI4K2A (human) kinase inhibition. activity change, negative = inhibition, % at 76.9 µM. purified PI4K2A, ADP-Glo luminescence, 1 h; stronger effect = lower value. Q9BTU6. hit rate 0.13% among 420,000; in the data active = activity change below about -50%; inconclusive = mostly about -30% to -49%;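 also: -100% = wells without enzyme as full effect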
#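 ADP-Glo luminescence measured ADP generated by PI4K2A enzyme (4 ug/mL before mixing) with 1.2 mM PI substrate (pre-mix) and 300 microM ATP (pre-mix). Tris pH7.5 buffer with MgCl2, Triton X-100; 1 h reaction at ambient temperature.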
# Pin1 inhibitor – human Pin1 inhibition; Pin1 FP peptide displacement, HiFluor488, 10 min; hit rate 0.009% among 390,000; Potency, µM (series often up to 115 µM), for the others: at the top dose activity, negative = inhibition, hits mostly inhibitors; Q13526; active = well fitted inhibition curve with a large enough effect in the polarisation, with a control signal flat, not every such curve was filed as active; inconclusive = small, poorly fitted or top-dose-only effect, or effect the other way, or a change in a side signal; inactive = no such curve, though single readings can be large or run the other way; the % refers to the polarisation; also: potency is read from the fitted curve at half-maximal effect; % is scaled to controls: 0 for no effect and ±100 for the full control effect
# Target sequence (Q13526 whole entry, looked up): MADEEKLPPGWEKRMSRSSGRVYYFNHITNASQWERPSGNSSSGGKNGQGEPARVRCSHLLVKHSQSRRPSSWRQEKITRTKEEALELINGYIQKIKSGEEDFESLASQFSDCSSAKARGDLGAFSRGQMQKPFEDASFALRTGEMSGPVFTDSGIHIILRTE
# Giardia killer – kills Giardia lamblia. activity change, % at 7.66 µM, hits read low. AID 540267. Giardia lamblia trophozoite viability. hit rate 0.15% among 340,000; in the data active = activity change below about -80%; inconclusive = between about -30% and that limit;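 also: parasites exposed to compound for two days anaerobically before the ATP read; % is scaled to controls: 0 for no effect and ±100 for the full control effect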
#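 Anaerobic 48 hrs incubation at 37 deg C of 100 trophozoites/well with test compounds; ATPLite 1-Step luminescence, 15-30 min RT, reports cellular ATP as viability.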
# p53 reactivation – restores transcriptional activity of mutant p53. H1299 p53-A138V BP100-luciferase reporter, luminescence, 24 h. Potency, µM (doses to about 92.2 µM), for inactives: top-dose activity change, positive = activation, actives largely listed as activators. hit rate 0.063% among 320,000. AID 504706; also: potency is read from the fitted curve at half-maximal effect; % of control where 0% means no effect; nearly all actives have a fitted effect of over 45% in size
#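 p53-null H1299 cells stably carrying temperature-sensitive p53-A138V and a BP100-luciferase reporter were pinned with compounds (4-point, 1:5 series) and held 24 hrs at 37 deg C. Luminescence was read 10 min after detection reagent.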
# B2AR arrestin – agonists driving beta-arrestin recruitment to human beta2-adrenergic receptor; P07550; beta-arrestin recruitment to beta2AR, cell-based reporter; Potency, µM (top dose mostly 46.1 µM), for the others: at the highest dose activation, actives largely listed as activators; hit rate 0.02% among 330,000; AID 492947;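 also: potency is read from the fitted curve at half-maximal effect; 0% = DMSO controls and full agonism = EC100 isoproterenol or metaproterenol; nearly all actives have a fitted effect of over 65% in size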
# Epigenetic reg – epigenetic control regulation, reporter derepression; hit rate 0.2% among 280,000; murine LDR cells, GFP reporter derepression, 30 h; Potency, µM (top dose mostly 53.9 µM), without a hit: at the top dose GFP activation, most hits filed as activators; AID 1865; also: potency is read from the fitted curve at half-maximal effect; % of control where 0% means no effect; nearly all actives have a fitted effect of over 60% in size
#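 Reporter derepression read as number of fluorescent GFP-positive objects, 20-120 um in size, counted by laser-scanning cytometer. Mouse LDR line with an epigenetically silenced CMV-GFP locus; compound incubation 30 h, 37 C.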
# HCC4017 tox – HCC4017 cytotoxicity of epigenetic modulator hits. HCC4017 NSCLC viability, CellTiter-Glo ATP luminescence, 72 h. hit rate 30% among 45. shares compounds with Epigenetic reg. Potency, µM (highest dose often 46.1 µM), for inactives: at the top dose activity change, negative = cytotoxicity, most hits filed as cytotoxic
# H358 viab – H358 cytotoxicity of epigenetic modulator hits. shares compounds with Epigenetic reg. H358 NSCLC viability, ATP luminescence, 72 h. Potency, µM (titrated, usually from 46.1 µM), for the others: at the highest dose activity change, negative = viability loss, usual class: cytotoxic. hit rate 30% among 45
# Active calls of the source: *; i = inactive; ? = inconclusive; / = not tested or not shown; [ ] = another dose, or the depositor's remark. Unless noted, calls follow the shape of the dose curve; as a rule, active = well fitted curve in the direction sought with a large enough effect; inconclusive = small, poorly fitted or top-dose-only effect, or another doubt; inactive = no such curve, though single readings can be large; an effect the other way counts as inactive or inconclusive.
SMILES,PI4K2A inh,Pin1 inhibitor,Giardia killer,p53 reactivation,B2AR arrestin,Epigenetic reg,others
CCC(=O)C(CC(C)N(C)C)(c1ccccc1)c1ccccc1 (stereo not drawn),i,/,/,/,/,/,
COC(=O)C1=C(c2c(C)noc2C)C[C@@H]2CC[C@H]1N2C(=O)NCCO,-53*,-4%,-7,1%,0%,/,
C[C@]12CC[C@H]3[C@@H](CC[C@@]45O[C@H]4C(O)=C(C#N)C[C@]35C)[C@H]1CC[C@H]2O,2,/,/,/,/,/,
COC(=O)C1C(c2ccccc2)C2C(=O)c3c(OC)cc(OC)cc3O[C@@]12c1ccc(OC)cc1 (stereo partly drawn),/,/,/,/,/,1%[10.1 µM],
CCc1nn2c(=O)cc(N3CCN(C)CC3)nc2s1,/,5%,/,/,/,/,
N#Cc1cn(C2OC(CO)C(O)C2O)c2ncnc(N)c12 (stereo not drawn),-51*,-1%,0,/,/,/,
CN1CSC(=S)N(C)C1,2,0%,15,/,/,8.9µM*,HCC4017 tox=?;H358 viab=?
O=c1oc2ccccc2c(O)c1C(CC(O)c1ccc(-c2ccc(Br)cc2)cc1)c1ccccc1 (stereo not drawn),-4,/,/,/,/,/,
Cn1nc(-c2ccccc2)nc2c(=O)n(C)c(=O)nc1-2,/,/,-89*,/,/,/,

# High-throughput results (PubChem BioAssay)
